From PubChem
KCNQ2 block: rat KCNQ2 potassium channel inhibitors, primary screen, cell-based, CHO-K1, FluxOR thallium flux, B-score; Potassium voltage-gated channel subfamily KQT member 2 (Rattus norvegicus), O88943; 20 min; stronger effect = lower value; B-score at 10 µM; 1.1% of 310,000 active; AID 2156, 2009;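 active = fluorescence ratio B-score at most minus 3 library SDs, with starting brightness B-score within 2 library SDs, cut at about -5.5 in these data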
KCNQ2 enhance: potentiators of rat KCNQ2 potassium channel; CHO-K1 KCNQ2, FluxOR thallium flux fluorescence; stronger effect = higher value; AID 2239, 2010; B-score at 10 µM; 0.54% of 310,000 active; Potassium voltage-gated channel subfamily KQT member 2 (Rattus norvegicus), O88943;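 active = fluorescence ratio B-score at least 3 SD of library B-scores, with initial fluorescence B-score within 3 of them, cut at about 5.3 in these data; same plate scores as AID 2156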;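 note: B-score of peak minus minimum over baseline fluorescence ratio after K+ and Tl+ stimulus; positive B-score means potentiation of KCNQ2 with more thallium influx and brighter signal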
Numbers stand for hits; 0 = inactive; - = no result shown. An excerpt weighted towards active compounds, which were near 1.6% of everything screened.

SMILES	KCNQ2 block	KCNQ2 enhance
Oc1[nH]c2c(Cl)cc(Cl)cc2c1N=NC(=S)NCC1CCCO1 (configuration not stated)	0	10.9
COc1ccc(/C=C/C(=O)c2ccccc2)cc1COc1ccccc1F	-7.58	0
O=Cc1coc2ccc3ccccc3c2c1=O	-8.1	0
CCOc1cc(C(=S)N2CCOCC2)ccc1OS(=O)(=O)c1ccccc1[N+](=O)[O-]	0	0
COc1ccccc1CNC(=O)COC(=O)CSc1ccc(Cl)cc1	0	-
CCc1ccc(CNC(=O)C2CCN(S(=O)(=O)N3CCC4(CC3)OCCO4)CC2)cc1	0	0
CN(C)c1ccc(N2C(=NC(=O)COc3ccccc3)SC3CS(=O)(=O)CC32)cc1 (configuration not stated)	0	0
COc1ccc(OCC(=O)NNC(=O)c2cccc(S(=O)(=O)N(C)C)c2)cc1	0	-
CC(C)Cc1ccc(C(=O)Nc2ccc(Cc3ccncc3)cc2)o1	0	0
COc1ccc(C(=O)NN/C(C)=C/C(=O)c2ccccc2)cc1	0	0
COc1ccc(NC(=O)c2cc3c(Cl)nc4ccccc4c3s2)c(OC)c1	0	0
COc1ccc(NC(=O)c2c(NC(=O)CNCc3ccco3)sc3c2CCC3)cc1	0	-
C=CCOC(=O)/C(=C\c1cccc2ccccc12)NC(=O)c1ccccc1	-5.8	0
COc1ccc2c(c1)sc(=NC(=O)CS(=O)(=O)c1ccc(F)cc1)n2C	0	-
CCc1ccc(NC(=S)NCc2ccccc2)cc1	0	0
COc1ccccc1-c1cc(C(=O)N2CCN(c3ccccc3)CC2)no1	0	-
O=C(CCN1CCC(c2ccccc2)C1)c1ccc2c(c1)OCCO2 (configuration not stated)	-6.2	0
CCCCC(=O)NC(=S)Nc1ccc(S(=O)(=O)N2CCCC2)cc1	0	-
O=C1c2ccccc2C(Nc2ccc(Cl)cn2)N1c1ccccn1 (configuration not stated)	-6.6	0
Cc1cc(Nc2ccccc2)nc(NCc2ccccc2)n1	-6.2	0
O=C(O)c1ccccc1C(=O)Nc1ccccc1	0	0
O=C(Cn1cccc1C(=O)c1ccccc1)NCCCc1ccccc1	0	0
CC(/C=C1\SC(=S)N(NC(=O)c2ccccc2C)C1=O)=C\c1ccccc1	0	-
Cc1ccc(NC(=O)CSc2nc3ccccc3c(=O)n2CCCN2CCCCC2)cc1Cl	-7.86	0
Oc1ccc2ccccc2c1C=Nc1ccccc1Br	0	-
SMILES	KCNQ2 block	KCNQ2 enhance
CC12CCC(C/C1=N/O)C2(C)CBr (configuration not stated)	0	0
CCc1cc(SC#N)cc(C)c1N	0	-
CC(C)OCCCN(C)C1CCN(S(=O)(=O)c2ccc(-c3cc(C(F)(F)F)no3)s2)CC1	0	-
CC(Sc1nnc(-c2ccc(Cl)cc2Cl)n1Cc1ccccc1)C(=O)Nc1nccs1 (configuration not stated)	0	-
C=CC[C@@H]1C=C[C@H](O/N=C/c2ccc(C(=O)N3[C@H](c4ccc(C)cc4)[C@@H](C)CC[C@H]3C(=O)OC)cc2)[C@@H](CO)O1	-6.08	0
Cc1cc(Cl)ccc1OC(C)C(=O)NCCc1ccc2c(c1)OCCO2 (configuration not stated)	0	-
O=[N+]([O-])c1cccc(S(=O)(=O)N2CCCCC2c2cccnc2)c1 (configuration not stated)	0	-
O=C(Nc1cc2c(cc1C(=O)O)OCCCO2)c1ccc(F)cc1F	0	0
COc1ccc(C(=O)NC(Cc2c[nH]c3ccccc23)C(=O)O)cc1 (configuration not stated)	0	-
Cc1cc(C)c2ccc(NN)nc2c1O	0	-
O=C(CCC(=O)c1ccccc1)NC1CCCN(Cc2ccccc2F)C1 (configuration not stated)	0	-
CC(c1ccco1)N(C(=O)C12CC3(C)CC(C)(CC(C)(C3)C1)C2)c1ccccn1 (configuration not stated)	-6.3	0
COc1ccc(C(CCN2CCOCC2)c2c(O)cc(OC)cc2OC)cc1 (configuration not stated)	0	0
CCOC(=O)c1ccc(Nc2ncnc3ccc(C)cc23)cc1	0	0
CN(C)CCC(=O)c1ccc(F)cc1	0	-
CC(C)n1nnnc1SCC(=O)Nc1cccc(F)c1	0	-
Cc1ccc(NCC(=O)N/N=C\c2ccc[nH]2)cc1	0	0
Cc1cccc(N2C(=O)CC(c3ccc(F)cc3)C3=C2COC3=O)c1 (configuration not stated)	0	0
CN1CCN(C2Cc3cc(Cl)ccc3Sc3cc(F)ccc32)CC1 (configuration not stated)	-6.89	0
Nn1c(SCC(=O)Nc2ccccc2C(F)(F)F)nncc1=O	0	-
O=S(=O)(c1ccc(NC(=S)N/N=C/c2ccc(O)c(O)c2)cc1)N1CCOCC1	0	-
COc1cc(CN2CCNC(=O)C2CC(=O)N2CCc3ccccc3C2)cc(OC)c1 (configuration not stated)	0	-
Cc1cccc(NC(=O)CSc2nnc(CNC(=O)c3ccco3)n2C)c1	0	0
CN(Cc1ccccc1)c1nc2c(c(=O)n(C)c(=O)n2C)n1CCCc1ccccc1	-7.89	0
CCOc1ccc2nc(N3C(=O)/C(=C/c4ccc(Cl)cc4)NC3=S)sc2c1	0	15
SMILES	KCNQ2 block	KCNQ2 enhance
COc1cccc(N(CC(=O)NCCSc2ccccn2)S(=O)(=O)c2ccccc2)c1	0	0
N#CCCN(Cc1cccnc1)C(=S)NC(=O)C1CC1	0	-
O=C(CCC1CCCN(C(=O)c2ccc3[nH]ccc3c2)C1)N1CCN(c2ccccn2)CC1 (configuration not stated)	0	0
CC(C)NC(=O)C(=O)NCCC1CCCCN1S(=O)(=O)c1cccs1 (configuration not stated)	0	0
Cc1ccc(NC(=O)CSc2nn(-c3ccc(Cl)cc3)c(=S)s2)cc1S(=O)(=O)N(C)C	-7.14	0
CN(C)c1nc(N/N=C/c2c[nH]c3ccccc23)nc(N2CCOCC2)n1	0	0
CC1C(=O)N2CCCc3cc(S(=O)(=O)NCc4ccccc4Cl)cc1c32 (configuration not stated)	0	-
Cc1cccc(S(=O)(=O)N(CC(=O)Nc2ccccc2C)Cc2ccco2)c1	-5.84	0
CC(C)(C)c1cc(C(=O)Nc2ccc(F)cc2)n(Cc2ccc(F)cc2)n1	-5.94	0
Cc1c(C(=O)N(C)Cc2cccc(F)c2)oc2c(Cl)cccc12	-7.65	0
c1ccc(CCc2nn3c(C4COc5ccccc5O4)nnc3s2)cc1 (configuration not stated)	-6.1	0
Cc1ccc(NC(=S)NCC(C)CSc2ccc(Cl)cc2)cc1 (configuration not stated)	0	13
O=C(C1=C[C@@H](C2CCCCC2)C[C@@H](OCc2ccc(CO)cc2)O1)N1CCN(Cc2ccccc2)CC1	-6.5	0
COc1ccc(-n2c(-c3ccc(Cl)cc3)c[n+]3c2CCc2ccccc2-3)cc1	0	-
Clc1ccc(C2=C3CCCCn4c(-c5ccccc5)c[n+](c43)C2)cc1	-6.4	0
CSCCC(NC(=O)c1ccccc1Br)C(=O)NCC1CCCCC1 (configuration not stated)	0	-
Cc1ccc(S(=O)(=O)N(C)c2ccccc2C(=O)Nc2c(F)cccc2F)cc1	-5.88	0
COc1ccccc1NC(C)C(=O)N/N=C/c1ccccc1OCc1cccc(Br)c1 (configuration not stated)	-6.27	0
